Assay results from PubChem BioAssay (Tox21).
Results filed as inconclusive are left out. The source made the active and inactive calls. Unless noted, calls come from the whole dose curve; as a rule, active = well fitted curve in the direction sought with a large enough effect in the repeat runs; inconclusive = weak or mixed curves; inactive = no such curve, though single readings can be large; an effect the other way counts as inactive or inconclusive.

Legend:
[1] = qHTS assay to test for compound auto fluorescence at 535 nm (green) in HEK293 cells (AID 720680)
[2] = qHTS assay to test for compound auto fluorescence at 460 nm (blue) in HEK293 cell free culture (AID 720681)
Summary of the method: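 Compounds were added to cell-free DMEM with 10% FBS and fluorescence read directly. The blue channel used 405 nm excitation and 460 nm emission, with triamterene as the reference fluorophore.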

[3] = qHTS assay to test for compound auto fluorescence at 535 nm (green) in HEK293 cell free culture (AID 720682)
Summary of the method: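 Steps: dispense DMEM/10% FBS into empty wells; pin in compound or DMSO; measure fluorescence at 485/535 nm. Values are fluorescein equivalents.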

[4] = qHTS assay to test for compound auto fluorescence at 590 nm (red) in HEK293 cell free culture (AID 720683)
Summary of the method: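 Cell-free wells of DMEM with 10% FBS received compound, and intrinsic fluorescence was read at excitation/emission 540/590 nm. Values expressed as equivalence to Rose Bengal sodium.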

[5] = qHTS assay to test for compound auto fluorescence at 460 nm (blue) in HepG2 cell free culture (AID 720685)
Summary of the method: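 Compound (23 nL) or DMSO pinned into cell-free MEM with 10% FBS; blue fluorescence read at 405/460 nm excitation/emission, expressed as auto-fluorescence equivalency to triamterene.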

[6] = qHTS assay to test for compound auto fluorescence at 535 nm (green) in HepG2 cell free culture (AID 720686)
[7] = qHTS assay to test for compound auto fluorescence at 460 nm (blue) in HepG2 cells (AID 720687)
Summary of the method: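 HepG2 cells in MEM with 10% FBS, attached overnight at 37 C, were exposed to compound or DMSO for 1 hr at 37 C, 5% CO2. Blue fluorescence was read at 405/460 nm, with triamterene as reference fluorophore.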

[8] = qHTS assay to identify small molecule antagonists of the glucocorticoid receptor (GR) signaling pathway - cell viability counter screen (AID 720693); note: nearly all actives have a fitted effect of over 55% in size
[9] = qHTS assay for identifying genotoxic compounds that show differential cytotoxicity against isogenic chicken DT40 cell lines with known DNA damage response pathways - wild type cell line (AID 743012); note: nearly all actives have a fitted effect of over 60% in size; note: potency is the fitted concentration of half-maximal effect
Summary of the method: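 Cells (DT40 wild type, 300/well) are treated with DMSO-dissolved compounds after a ~0.5 h pre-incubation and kept 40 h at 37 C/5% CO2. Viability is then measured by CellTiter-Glo luminescence following 30 min at room temperature.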

[10] = qHTS assay for identifying genotoxic compounds that show differential cytotoxicity against isogenic chicken DT40 cell lines with known DNA damage response pathways - Rev3 mutant cell line (AID 743014); note: nearly all actives have a fitted effect of over 55% in size
[11] = qHTS assay for identifying genotoxic compounds that show differential cytotoxicity against isogenic chicken DT40 cell lines with known DNA damage response pathways - Rad54/Ku70 mutant cell line (AID 743015); note: nearly all actives have a fitted effect of over 60% in size; note: potency is the fitted concentration of half-maximal effect
[12] = qHTS assay to identify small molecule antagonists of the androgen receptor (AR) signaling pathway - cell viability counter screen (AID 743033; note: nearly all actives have a fitted effect of over 45% in size)
[13] = target: Androgen receptor (Homo sapiens) (UniProt P10275); assay: qHTS assay to identify small molecule antagonists of the androgen receptor (AR) signaling pathway (AID 743035; active = well fitted inhibition curve with a large enough effect in the signal ratio in the repeat runs, not every such curve was filed as active; the % refers to the signal ratio)
Summary of the method: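 Antagonism is scored as loss of R1881-driven beta-lactamase reporter expression in HEK293 cells carrying the reporter under a UAS element, after 16 h co-treatment at 37C and a 2 h room-temperature FRET substrate read.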

[14] = target: Androgen receptor (Homo sapiens) (UniProt P10275); assay: qHTS assay to identify small molecule agonists of the androgen receptor (AR) signaling pathway (AID 743036; active = well fitted activation curve with a large enough effect in the signal ratio in the repeat runs, with a control signal flat, not every such curve was filed as active; the % refers to the signal ratio)
Summary of the method: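 Reporter line: GeneBLAzer AR-UAS-bla-GripTite (HEK293). Steps: plate cells, 4 h rest, add compounds, 16 h at 37C, add LiveBLAzer B/G substrate, 2 h at RT, read fluorescence.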

[15] = target: Androgen receptor (Homo sapiens) (UniProt P10275); assay: qHTS assay to identify small molecule agonists of the androgen receptor (AR) signaling pathway using the MDA cell line (AID 743040; note: nearly all actives have a fitted effect of over 20% in size)
Summary of the method: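 Human breast carcinoma MDA-kb2 reporter cells (MMTV-luc, AR/GR elements) were treated for 16 h at 37C in 0% CO2 following a 5 h settling period. Signal was quantified by ONE-Glo luminescence.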

[16] = qHTS assay to identify small molecule antagonists of the androgen receptor (AR) signaling pathway using the MDA cell line - cell viability counter screen (AID 743041; note: nearly all actives have a fitted effect of over 45% in size)
Summary of the method: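 Same-well cytotoxicity was assessed by CellTiter-Fluor in MDA-kb2 AR-luc cells after 16 h of compound treatment under R1881 agonism.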

[17] = target: Androgen receptor (Homo sapiens) (UniProt P10275); assay: qHTS assay to identify small molecule antagonists of the androgen receptor (AR) signaling pathway using the MDA cell line (AID 743042; note: nearly all actives have a fitted effect of over 55% in size)
Summary of the method: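 MDA-kb2 breast carcinoma cells carrying MMTV-luciferase (AR/GR responsive) were co-treated with compounds and the agonist R1881 for 16 h at 37C. Inhibition read as ONE-Glo luminescence; CellTiter-Fluor fluorescence measured in parallel for cytotoxicity.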

[18] = qHTS assay to test for compound auto fluorescence at 590 nm (red) in HepG2 cell free culture (AID 720684)
Summary of the method: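 Compounds are added to culture medium (MEM, 10% FBS) lacking cells, then fluorescence is read at excitation 540 nm, emission 590 nm, with Rose Bengal sodium as the equivalency standard.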

[19] = target: Glucocorticoid receptor (Homo sapiens) (UniProt P04150); assay: qHTS assay to identify small molecule agonists of the glucocorticoid receptor (GR) signaling pathway (AID 720691; active = well fitted activation curve with a large enough effect in the signal ratio in the repeat runs, not every such curve was filed as active; the % refers to the signal ratio; note: potency is the fitted concentration of half-maximal effect)
Summary of the method: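 Agonist mode in a HeLa line carrying a GRE-controlled beta-lactamase reporter. Compounds act for 18 h at 37 C before a 2 h room-temperature FRET substrate step and fluorescence reading.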

[20] = target: Glucocorticoid receptor (Homo sapiens) (UniProt P04150); assay: qHTS assay to identify small molecule antagonists of the glucocorticoid receptor (GR) signaling pathway (AID 720692; active = well fitted inhibition curve with a large enough effect in the signal ratio in the repeat runs, not every such curve was filed as active; the % refers to the signal ratio)
Summary of the method: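 Cells plated, rested 4 h at 37 C/5% CO2; compounds in DMSO pin-transferred; dexamethasone added to 5 nM final; 18 h at 37 C; B/G FRET substrate added, 2 h room temperature; fluorescence measured.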

Measured: Potency

Androgen receptor (Homo sapiens), sequence (P10275 whole entry, looked up): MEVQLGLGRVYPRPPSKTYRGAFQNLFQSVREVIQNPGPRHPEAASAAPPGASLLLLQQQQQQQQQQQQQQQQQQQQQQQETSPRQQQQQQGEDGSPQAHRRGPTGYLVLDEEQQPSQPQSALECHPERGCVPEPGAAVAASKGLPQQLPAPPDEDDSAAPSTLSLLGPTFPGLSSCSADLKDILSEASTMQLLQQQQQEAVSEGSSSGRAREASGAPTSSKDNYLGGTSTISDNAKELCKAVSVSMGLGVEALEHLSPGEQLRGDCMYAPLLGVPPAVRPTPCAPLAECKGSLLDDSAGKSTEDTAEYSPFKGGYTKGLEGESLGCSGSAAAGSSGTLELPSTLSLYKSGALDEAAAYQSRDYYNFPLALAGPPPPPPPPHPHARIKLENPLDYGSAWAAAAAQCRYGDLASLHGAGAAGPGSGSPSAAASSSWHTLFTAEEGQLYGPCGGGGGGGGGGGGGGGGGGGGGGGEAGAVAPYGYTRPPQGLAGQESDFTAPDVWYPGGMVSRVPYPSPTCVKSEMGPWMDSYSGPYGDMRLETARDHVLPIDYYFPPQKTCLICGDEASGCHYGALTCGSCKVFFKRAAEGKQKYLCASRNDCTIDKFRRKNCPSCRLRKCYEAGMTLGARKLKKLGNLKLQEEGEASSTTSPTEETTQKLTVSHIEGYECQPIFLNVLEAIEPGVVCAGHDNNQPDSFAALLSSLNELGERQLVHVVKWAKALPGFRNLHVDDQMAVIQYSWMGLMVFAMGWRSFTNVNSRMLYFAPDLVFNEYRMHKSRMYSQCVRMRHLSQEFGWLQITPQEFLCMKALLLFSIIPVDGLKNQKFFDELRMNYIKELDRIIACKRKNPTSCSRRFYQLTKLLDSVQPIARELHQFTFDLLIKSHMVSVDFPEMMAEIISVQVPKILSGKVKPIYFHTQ
Glucocorticoid receptor (Homo sapiens), sequence (P04150 whole entry, looked up): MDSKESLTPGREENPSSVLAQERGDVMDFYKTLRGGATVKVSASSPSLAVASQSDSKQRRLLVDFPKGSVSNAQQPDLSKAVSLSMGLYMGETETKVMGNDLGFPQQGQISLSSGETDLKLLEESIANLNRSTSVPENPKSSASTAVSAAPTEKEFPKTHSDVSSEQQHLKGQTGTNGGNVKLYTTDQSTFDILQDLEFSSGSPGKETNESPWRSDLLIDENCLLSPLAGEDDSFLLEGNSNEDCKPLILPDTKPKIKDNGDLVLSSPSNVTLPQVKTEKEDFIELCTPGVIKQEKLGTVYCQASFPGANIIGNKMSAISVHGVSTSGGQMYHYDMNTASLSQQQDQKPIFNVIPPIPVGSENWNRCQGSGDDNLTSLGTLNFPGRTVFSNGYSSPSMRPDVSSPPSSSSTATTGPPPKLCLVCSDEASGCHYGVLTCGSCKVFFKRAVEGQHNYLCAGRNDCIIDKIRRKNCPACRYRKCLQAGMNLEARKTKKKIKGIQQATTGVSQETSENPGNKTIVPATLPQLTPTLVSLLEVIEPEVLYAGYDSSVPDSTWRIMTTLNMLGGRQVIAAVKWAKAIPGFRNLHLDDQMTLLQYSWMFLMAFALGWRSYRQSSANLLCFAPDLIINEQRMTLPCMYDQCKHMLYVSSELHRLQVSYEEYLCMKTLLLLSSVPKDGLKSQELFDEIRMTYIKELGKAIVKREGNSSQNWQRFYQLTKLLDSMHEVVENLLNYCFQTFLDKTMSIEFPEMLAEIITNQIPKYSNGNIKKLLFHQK

COc1ccc(C(C)=O)cc1
not listed: [18] | [19] | [20]
inactive: all other assays above

CCCCCCCCCCCCCCCC(=O)OC/C=C(C)/C=C/C=C(C)/C=C/C1=C(C)CCCC1(C)C
not listed: [5] | [7] | [13] | [14] | [15] | [17] | [20]
inactive: all other assays above

CC1(C)[C@H]2CC[C@]1(C)[C@H](O)C2
not listed: [5] | [6] | [10] | [13] | [14] | [15] | [17] | [19]
inactive: all other assays above

CC[C@@H]1C[C@H](N(Cc2cc(C(F)(F)F)cc(C(F)(F)F)c2)C(C)=O)c2cc(C(F)(F)F)ccc2N1C(=O)OC(C)C
active: [9] 27.3 µM
not listed: [10] | [11] | [13] | [14] | [15] | [17] | [18]
inactive: all other assays above

CC(=O)[C@@]1(O)CC[C@H]2[C@@H]3C[C@H](C)C4=CC(=O)CC[C@]4(C)[C@H]3CC[C@@]21C
active: [19] 84.9 nM | [9] 16.8 µM | [11] 21.1 µM
not listed: [10] | [13] | [14] | [15] | [17] | [18] | [20]
inactive: all other assays above

C=CC[N+]1([C@H]2C[C@H]3[C@@H]4CC[C@H]5C[C@H](OC(C)=O)[C@@H](N6CCCCC6)C[C@]5(C)[C@H]4CC[C@]3(C)[C@H]2OC(=O)CC)CCCCC1
inactive: [1] | [2] | [3] | [4] | [18] | [6] | [8] | [12] | [16]

CC(=O)c1ccc2c(c1)[C@H](NC(=O)c1ccc(F)cc1)[C@@H](O)C(C)(C)O2
not listed: [13] | [14] | [15] | [17] | [18]
inactive: all other assays above

Cc1c(Cn2ccnc2)c2ccccc2n1CCC(=O)O
not listed: [5] | [6] | [7] | [13] | [14] | [15] | [17]
inactive: all other assays above

Nc1nc(CC(=O)O)cs1
not listed: [13] | [14] | [15] | [17] | [18] | [20]
inactive: all other assays above
